This is a sample that favours compounds with a hit; in the whole collection about 19% have one here.
IL1B secr inh – qHTS for Inhibitors of Inflammasome Signaling: IL-1-beta AlphaLISA Primary Screen; THP-1 LPS/ATP IL-1B secretion, AlphaLISA, 16 h; active compounds read low; activity change, % at 57.5 µM; 360,000 compounds, 4.7% hits; AID 743279, 2014; in the data active = activity change below about -50%; inconclusive = mostly about -30% to -49%; note: % is set by controls: 0 for no effect and ±100 for the full control effect
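Secreted IL-1B measured by AlphaLISA bead assay after 16 h compound exposure of THP-1 cells; compounds (final up to 57.5 uM) added 1 h before LPS (250 ng/mL) and ATP (1.25 mM) stimulation; lower signal means less secretion.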
SW480 rerep – A quantitative high throughput screen for small molecules that induce DNA re-replication in SW480 colon adenocarcinoma cells; SW480 DNA re-replication, Hoechst DNA content imaging, 48 h; Potency, µM (doses to about 46.1 µM), inactives show at the highest dose re-replication activation, most hits filed as activators; 340,000 compounds, 1.8% hits; note: potency is the fitted concentration of half-maximal effect; % of control where 0% means no effect; nearly all actives have a fitted effect of over 55% in size
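Hoechst fluorescence of nuclei (405 nm excitation, 500-530 nm emission) measured by plate-scanning imager after 48 hr compound exposure at 37 C; re-replication scored as increased number of nuclei with elevated intensity.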
Chronic BCR inh – qHTS Assay to Find Inhibitors of Chronic Active B-Cell Receptor Signaling. ABC-DLBCL IkBa-CBG/CBR reporter, luminescence ratio, 4 h. Potency, µM (series often up to 46.1 µM), for inactives: at the highest dose activity change, negative = inhibition, actives largely listed as inhibitors. 340,000 compounds, 0.05% hits. AID 493014, 2011; active = well fitted inhibition curve with a large enough effect in the signal ratio, with a control signal flat, not every such curve was filed as active; inconclusive = small, poorly fitted or top-dose-only effect, or effect the other way, or a change in a side signal; the % refers to the signal ratio;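 note: potency is the fitted concentration of half-maximal effect; plate controls were basal doxycycline-induced cells for no effect and cells given 10 µM MG132 for full effect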
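Concentration-response series (up to 46 uM) were applied to TMD8 dual-reporter cells for 4 h at 37C with doxycycline. Green/red ratio, after filter-overlap correction, defined %Activity; red signal alone was normalised to basal cells and zero luminescence.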
DT40 TDP1 no CPT – qHTS for Inhibitors of human tyrosyl-DNA phosphodiesterase 1 (TDP1): qHTS in cells in absence of CPT | Potency, µM (titrated, usually from 46.2 µM), without a hit: top-dose activity change, negative = growth inhibition, usual class: inhibitors | DT40 Tdp1-/- hTDP1 cells, no CPT, ATP luminescence, 48 h | AID 686978, 2013 | 420,000 compounds, 15% hits; note: potency is the fitted concentration of half-maximal effect; % is set by controls: 0 for no effect and ±100 for the full control effect; nearly all actives have a fitted effect of over 55% in size
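Chicken DT40 Tdp1-/- cells stably complemented with human TDP1 were seeded at 400 cells/well with DMSO in place of 20 nM camptothecin. After compound pinning, cells grew at least 48 hr at 37 °C; viability read by CellTiter-Glo luminescence.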
DT40 TDP1 CPT – qHTS for Inhibitors of human tyrosyl-DNA phosphodiesterase 1 (TDP1): qHTS in cells in presence of CPT. chicken DT40 Tdp1-/-;hTDP1 cells + 20 nM CPT, ATP luminescence, 48 h. Potency, µM (top dose mostly 46.2 µM), for the others: at the top dose activity change, negative = growth inhibition, actives largely listed as inhibitors. 420,000 compounds, 12% hits. AID 686979, 2013; note: potency is the fitted concentration of half-maximal effect; % is set by controls: 0 for no effect and ±100 for the full control effect; nearly all actives have a fitted effect of over 55% in size
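Cell growth measured by CellTiter-Glo luminescence after a minimum 48 h, 37 C compound exposure with 20 nM CPT in Tdp1-knockout DT40 cells stably expressing hTDP1, seeded 400/well; qHTS titration format.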
MCF10A rerep – A quantitative high throughput screen for small molecules that induce DNA re-replication in MCF 10a normal breast cells. Potency, µM (highest dose often 46.1 µM), for the others: at the highest dose activity, positive = re-replication, actives largely listed as activators. 350,000 compounds, 2.9% hits. AID 624296, 2012. MCF 10A DNA re-replication, Hoechst nuclear intensity, 48 h; note: potency is the fitted concentration of half-maximal effect; % of control where 0% means no effect; nearly all actives have a fitted effect of over 50% in size
Starred values were filed as active, the others as inactive; i = inactive; ? = inconclusive; . = not tested or not shown; [ ] = dose if it differs, or a comment. Unless noted, calls come from the whole dose curve; as a rule, active = well fitted curve in the direction sought with a large enough effect; inconclusive = small, poorly fitted or top-dose-only effect, or another doubt; inactive = no such curve, though single readings can be large; an effect the other way counts as inactive or inconclusive.

SMILES	IL1B secr inh	SW480 rerep	Chronic BCR inh	DT40 TDP1 no CPT	DT40 TDP1 CPT	MCF10A rerep
COc1ccccc1C1=NN(C(=O)c2ccccc2)C(c2ccc(Br)cc2)C1 (stereo unspecified)	-7	-9%	?	-10%	-6%	-14%
C[n+]1ccc(/C=C/c2ccc(Br)cc2)cc1	?	28%	1%	-12%	2%	7%
COC(=O)c1cn([C@@H]2C[C@@H](C(=O)Nc3cccc(SC)c3)N(C3CCCC3)C2)nn1	.	.	.	-24%	3%[9.04 µM]	.
COc1cccc(CNc2nc(NCc3ccccc3)nc3ccsc23)c1	-55*	.	.	4.1µM*	2.1µM*	.
COc1ccccc1C(=O)Nc1c2c(nn1-c1cccc(C)c1C)CS(=O)(=O)C2	10	-3%	2%	-20%	?	-1%
CCOc1cc(/C=N/NC(=O)C(O)(c2ccccc2)c2ccccc2)ccc1OC(=O)c1ccco1	-15	6%	.	?	?	-1%
Cc1cc2nc(C3CCN(CC4COc5ccccc5O4)CC3)[nH]c2cc1C (stereo unspecified)	?	?	0%	8.2µM*	7.3µM*	?
O=C(O)CCCn1cc(NC(=O)COc2ccccc2)cn1	-21	-25%	-4%	20%	-8%	11%
CC(C)(C)NC(=O)C(c1ccc(C#N)cc1)n1c(=O)c(-c2cc3ccccc3[nH]2)nc2ccccc21 (stereo unspecified)	16	.	.	?	?	.
O=C(Nc1cc(Cl)cc(Cl)c1)C(c1ccccc1)N1CCCCC1 (stereo unspecified)	?	4%	1%	?	21µM*	-1%
NC(=O)c1cc(N2C(=O)C=CC2=O)ccc1Cl	0	?	?	16µM*	13µM*	18µM*
O=C(NCc1ccc(C(F)(F)F)cc1)C1CC(c2cccc(F)c2)=NO1 (stereo unspecified)	2	-1%	0%	-28%	?	?
COc1ccc(Nc2nc(NCc3ccco3)nc(N3CCOCC3)n2)cc1	-57*	105%	?	?	?	7%
CC(C)Oc1ccc(CN2CCCC(CO)(Cc3ccccc3)C2)cc1CO (stereo unspecified)	-54*	2%	-1%	?	29µM*	18%
COc1ccc(C(=O)CSc2nn3c(=O)c(C(C)(C)C)nnc3s2)cc1	-58*	7%	11%	?	?	?
NC(=O)C1CCN(C(=O)C2CC(=O)N(Cc3ccccc3)C2)CC1 (stereo unspecified)	3	-9%	0%	21%	3%	3%
CCOC(=O)Cc1csc(NC(=O)Nc2ccc(C)cc2)n1	?	-51%	?	?	-26%	-8%
Cc1cccc(-c2nnc(C3CCN(S(=O)(=O)c4cccc(Cl)c4)CC3)o2)c1	.	.	.	2.9µM*	3.7µM*	.
CC(C)(C)NC(=O)C(c1ccc(C(F)(F)F)cc1)n1c(=O)c(-c2ccccc2)nc2ccccc21 (stereo unspecified)	33	.	.	?	18µM*	.
COc1ccc(C(=O)NC2CC2)cc1OC1CCN(Cc2ccc(F)cc2Cl)CC1	?	4%	.	18µM*	?	25%
O=C(/C=C/c1ccccc1)Nc1ccc(S(=O)(=O)N2CCOCC2)cc1	8	-5%	.	-18%	-18%	13%
Cc1ccc(C)c(N2CCN(C(=O)CCS(=O)(=O)c3ccc4c(c3)NC(=O)C(C)S4)CC2)c1 (stereo unspecified)	22	-10%	-1%	15µM*	23µM*	-15%
COc1ccc(C(=O)OCC(=O)NC2CC2)cc1F	-4	-10%	5%	4%	10%	-16%
O=C(Cc1ccc(Cl)cc1)NC1CCCCCC1	1	2%	0%	0%	-13%	-1%
COC(=O)[C@@H](Cc1c[nH]c2ccccc12)NC(=O)c1cc(=O)[nH]c2ccccc12	-99*	-4%	-1%	1%	15%	-7%
SMILES	IL1B secr inh	SW480 rerep	Chronic BCR inh	DT40 TDP1 no CPT	DT40 TDP1 CPT	MCF10A rerep
COc1cc(NC(=O)c2cccc(Cl)c2Cl)ccc1NC(=O)c1cc2ccccc2o1	.	.	.	2.6µM*	5.2µM*	.
C[C@H]1CN([C@@H](C)CO)C(=O)c2cccc(NC(=O)Nc3ccc(C(F)(F)F)cc3)c2O[C@@H]1CN(C)S(=O)(=O)c1ccc(Cl)cc1	?	?	?	8.2µM*	7.3µM*	?
COc1cc(OC)cc(-n2c(=O)c3sccc3n(Cc3ccc(F)cc3)c2=O)c1	.	.	.	?	-19%	.
CCCOc1ccc(CNC(=O)C2CCN(C(=O)N3CCOc4ccccc43)CC2)cc1	-18	4%	10%	?	21µM*	3%
CC(C)(C)NC(=O)C[C@H]1C[C@H](C(=O)N2CCOCC2)[C@@]2(CCC3CCCC3)c3[nH]c4ccc(Cl)cc4c3CCN2C1=O	-60*	0%	?	16µM*	?	?
COc1cc(C(=O)N2CCN(S(=O)(=O)c3ccc(C)cc3)CC2)ccc1OCC(=O)N1CCOCC1	0	4%	.	-8%	2%	1%
CN(C)CCN(C(=O)c1ccc2c(c1)OCCO2)c1nc2ccc(Cl)cc2s1	-21	8%	4%	?	?	1%
CCc1cccc(NC(=O)CCCn2c(=O)[nH]c3ccsc3c2=O)c1	10	-6%	-14%	1%	7%	-8%
O=c1cnc2cnc(Oc3ccccc3)nc2n1CCc1ccccc1	.	.	.	-18%	15%	.
COc1cc2c(cc1OC)[C@@H](NC(=O)COc1ccccc1)[C@H](OCc1ccccc1)C2	-20	0%	?	?	-12%	-18%
COc1cc(S(=O)(=O)Nc2ccc(C)cc2)ccc1NC(=O)c1ccncc1	10	-4%	?	?	?	4%
CCOc1ccc(C2CC(=O)c3c([nH]c(C(=O)OCCOc4ccccc4)c3C)C2)cc1 (stereo unspecified)	.	.	.	15µM*	13µM*	.
O=C1/C(=C/c2cccnc2)Sc2ccccc21	-20	?	?	?	26µM*	?
CCOC(=O)C1=C(COC(=O)c2ccc(Br)c(S(=O)(=O)N3CCOCC3)c2)NC(=O)NC1C (stereo unspecified)	-18	-19%	.	8%	?	18%
O=C(NC(c1ccc(-c2ccccc2)cc1)c1cnccn1)C1CCN(Cc2ccc3c(c2)OCO3)CC1 (stereo unspecified)	-26	.	.	5.2µM*	5.8µM*	.
O=S(=O)(c1ccc2nc(Nc3cccc(F)c3)ccc2c1)N1CCCC1	.	.	.	?	23µM*	.
COc1ccc(-c2noc(CCC(=O)N3CCN(c4ccccc4F)CC3)n2)cc1	?	-13%	?	-16%	-16%	?
CCCCC[C@H](C)N1C[C@H](COCc2ccccc2)Oc2cc(N3CC[C@H](N(C)C)C3)ccc2S1(=O)=O	?	.	.	16µM*	?	.
COC(=O)c1c(NC(=O)C2CC2)sc(C(=O)Nc2ccccc2)c1C	3	-39%	4%	?	?	1%
